Measured values published in PubChem BioAssay AID2476 (The Scripps Research Institute Molecular Screening Center, 2010).
Activity calls are given as the source filed them. The rule behind the calls is not given here.

Test: fluorescent intercalator displacement from DNA, late-stage follow-up, counter-screen for HCV NS3 helicase inhibitor project, biochemical, fluorescence, dose response (AID 2476)

| Structure (SMILES) | IC50 |
| --- | --- |
| Cc1ccc(C(=O)C2=C(O)C(=O)N(Cc3ccco3)C2c2cccc(Cl)c2)o1 (configuration not stated) | > 79.4 µM (inactive) |
| CCOc1cccc(C2C(C(=O)c3ccc(C)o3)=C(O)C(=O)N2Cc2ccccc2)c1 (configuration not stated) | > 79.4 µM (inactive) |
| Cc1cc(N2C(=O)C(O)=C(C(=O)c3ccc(C)o3)C2c2ccc(OCc3ccccc3)cc2)no1 (configuration not stated) | > 79.4 µM (inactive) |
| COc1cc(C2C(C(=O)c3ccc(C)o3)=C(O)C(=O)N2c2cc(C)on2)ccc1OCc1ccccc1 (configuration not stated) | > 79.4 µM (inactive) |
| COc1ccc(C=NNC(=O)c2cc(O)c(O)c(O)c2)cc1COc1ccc(C(=O)OCC(C)C)cc1 | > 79.4 µM (inactive) |
| COc1cccc(-n2c(SCc3cc(=O)oc4cc(O)c(O)cc34)nc3ccccc3c2=O)c1 | > 79.4 µM (inactive) |
| CCCCCOc1ccc(C2C(C(=O)c3ccc(C)o3)=C(O)C(=O)N2c2cc(C)on2)cc1 (configuration not stated) | > 79.4 µM (inactive) |
